# Measured values from PubChem BioAssay (NCATS).
# Values joined by “and” are separate entries in the source; they are usually repeats but may differ in a detail not shown here. Equal values may be shown once. Inconclusive results are not listed. Active and inactive are the calls of the source. Unless noted, calls come from the whole dose curve; as a rule, active = well fitted curve in the direction sought with a large enough effect; inconclusive = small, poorly fitted or top-dose-only effect, or another doubt; inactive = no such curve, though single readings can be large; an effect the other way counts as inactive or inconclusive.
# Tested on: not listed separately
# Experiment: qHTS assay for small molecule activators of the nuclear factor-kappa B (NF-kB) signaling pathway (AID 651749; active = well fitted activation curve with a large enough effect in the signal ratio; the % refers to the signal ratio; note: % of control where 0% means no effect)
# Conditions: NF-kB-bla ME-180 cells, beta-lactamase FRET ratio, 16 h; stronger effect = higher value
# Summary of the method: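 Human ME-180 cervical cells with an NF-kB-bla construct; compounds added via 23 nL pin transfer, DMSO as vehicle; incubation 16 hr. Reporter activity measured by FRET disruption.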
row,Compound,activation
1,Cc1ccc(S(=O)(=O)NC(=O)NN2CCCCCC2)cc1,-1.9% (inactive)
2,CC(=O)Nc1nnc(S(N)(=O)=O)s1,1.13% (inactive)
3,CC(C)(Oc1ccc(CCNC(=O)c2ccc(Cl)cc2)cc1)C(=O)O,-0.302% (inactive)

# Biological target: Tumor necrosis factor (Homo sapiens) (UniProt P01375)
# Sequence (P01375 whole entry, looked up): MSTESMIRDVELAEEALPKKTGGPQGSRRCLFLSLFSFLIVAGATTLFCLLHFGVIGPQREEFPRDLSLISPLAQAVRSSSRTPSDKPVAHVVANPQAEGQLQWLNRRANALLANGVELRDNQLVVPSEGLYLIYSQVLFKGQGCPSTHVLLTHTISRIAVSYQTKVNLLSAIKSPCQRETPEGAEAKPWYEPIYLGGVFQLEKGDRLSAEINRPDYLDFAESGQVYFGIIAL
# Experiment: qHTS assay to identify small molecules that stimulate Tumor Necrosis Factor-alpha (TNF-alpha) secretion (AID 651757; active = well fitted curve in the direction sought with a large enough effect in the signal ratio; the % refers to the signal ratio; note: 0% is about no effect)
# Conditions: Human cells, HTRF 665/615 ratio; series mostly up to 92.2 µM; activation (TNF-alpha secretion): at the top concentration
# Text: (§1) National Center for Advancing Translational Sciences [NCATS]
# (§2) NIH Chemical Genomics Center [NCGC]
# (§3) National Institutes of Environmental Health Sciences [NIEHS]
# (§4) National Toxicology Program [NTP]
# Tumor Necrosis Factor-alpha (TNF-alpha), a secreted cytokine, plays an important role in inflammatory diseases and immune disorders. TNF-alpha, a 17 kDa cytokine, is mainly secreted by activated macrophages and monocytes in response to several inflammatory and immunological stimuli. To study the effect of environmental chemicals on TNF-alpha secretion, a homogeneous TNF-alpha assay was developed using Time Resolved fluorescence (HTRF) technology based on Time Resolved Fluorescent Resonance Energy Transfer (TR-FRET) (Leister et al., Current Chemical Genomics, 5:21-29, 2011). This assay allows measuring TNF-alpha secreted from the cells in a 1536-well plate format.
# THP-1 cells were dispensed at 3000 cells/5ul/well in 1536-well white solid plates. After addition of 23 nl of compound, positive controls and DMSO only, the assay plates were incubated at 37 C for 17 hrs, followed by addition of 5 uLof mixture of cryptate labeled and XL665 labeled anti-TNF-alpha antibodies. After the assay plates were incubated at room temperature for 3 hr, the plates were measured by an EnVision plate reader.
row,Compound,activation (TNF-alpha secretion)
1,CCCCNC(=O)NS(=O)(=O)c1ccc(C)cc1,-0.0265% (inactive)
2,CN=C(NC#N)NCCSCc1nc[nH]c1C,0.192% (inactive)
3,COC(=O)[C@H]1[C@H]2C[C@@H]3c4[nH]c5cc(OC)ccc5c4CCN3C[C@H]2C[C@@H](OC(=O)c2cc(OC)c(OC)c(OC)c2)[C@@H]1OC,3.64% (inactive)

# Tested on: not listed separately
# Experiment: qHTS assay for environmental chemicals that activate the Aryl hydrocarbon Receptor (AhR) signaling pathway (AID 651777); note: % of control where 0% means no effect; nearly all actives have a fitted effect of over 15% in size
# Conditions: 1A2-DRE human hepatoma cells, luciferase, 24 h; activation: stronger effect = higher value
# Summary of the method: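 Stable CYP1A2 promoter/DRE-luciferase human hepatoma line treated 24 hr; One-Glo luminescence, 30 min RT.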
row,Compound,activation
1,CCCCNC(=O)NS(=O)(=O)c1ccc(C)cc1,0.474% (inactive) and 1.06% (inactive)
2,Cc1ccc(S(=O)(=O)NC(=O)NN2CCCCCC2)cc1,10.4% (inactive)
3,COc1ccc(CN(CCN(C)C)c2ccccn2)cc1,3.63% (inactive)
4,CN=C(NC#N)NCCSCc1nc[nH]c1C,2.08% (inactive)
5,CC(=O)Nc1nnc(S(N)(=O)=O)s1,-1.84% (inactive)
6,COC(=O)[C@H]1[C@H]2C[C@@H]3c4[nH]c5cc(OC)ccc5c4CCN3C[C@H]2C[C@@H](OC(=O)c2cc(OC)c(OC)c(OC)c2)[C@@H]1OC,3.95% (inactive) and 8.69% (inactive)
7,CC(C)(Oc1ccc(CCNC(=O)c2ccc(Cl)cc2)cc1)C(=O)O,-0.0115% (inactive)

# Biological target: Peroxisome proliferator-activated receptor alpha (Homo sapiens) (UniProt Q07869)
# Sequence (Q07869 whole entry, looked up): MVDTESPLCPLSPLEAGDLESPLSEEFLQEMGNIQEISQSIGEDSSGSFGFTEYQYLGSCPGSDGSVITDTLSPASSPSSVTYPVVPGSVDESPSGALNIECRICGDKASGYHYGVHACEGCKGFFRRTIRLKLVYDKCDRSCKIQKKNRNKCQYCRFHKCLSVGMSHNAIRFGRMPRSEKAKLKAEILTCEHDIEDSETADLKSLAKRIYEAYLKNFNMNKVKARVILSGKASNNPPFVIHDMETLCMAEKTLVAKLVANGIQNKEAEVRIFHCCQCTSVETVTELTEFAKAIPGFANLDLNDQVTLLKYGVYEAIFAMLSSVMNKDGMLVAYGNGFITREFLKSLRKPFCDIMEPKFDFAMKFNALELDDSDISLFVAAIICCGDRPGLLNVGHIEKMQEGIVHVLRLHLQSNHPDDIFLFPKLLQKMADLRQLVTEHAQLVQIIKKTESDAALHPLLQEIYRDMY
# Experiment: qHTS assay for small molecule agonists of the peroxisome proliferator-activated receptor alpha (PPARalpha) signaling pathway (AID 651778); note: % of control where 0% means no effect
# Conditions: PathHunter PPARalpha complementation, chemiluminescence, 6 h; stronger effect = higher value
# Summary of the method: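 Cells plated at 2,000/well and held overnight at 37 C, 5% CO2, then compound added by pin tool for 6 hr; after PathHunter detection reagent and 60 min at room temperature, chemiluminescence from enzyme complementation was read.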
row,Compound,max response
1,CCCCNC(=O)NS(=O)(=O)c1ccc(C)cc1,-9.3% (inactive) and -3.45% (inactive)
2,Cc1ccc(S(=O)(=O)NC(=O)NN2CCCCCC2)cc1,-0.39% (inactive)
3,COc1ccc(CN(CCN(C)C)c2ccccn2)cc1,-5.33% (inactive)
4,CN=C(NC#N)NCCSCc1nc[nH]c1C,0.401% (inactive)
5,CC(=O)Nc1nnc(S(N)(=O)=O)s1,-2.77% (inactive)
6,COC(=O)[C@H]1[C@H]2C[C@@H]3c4[nH]c5cc(OC)ccc5c4CCN3C[C@H]2C[C@@H](OC(=O)c2cc(OC)c(OC)c(OC)c2)[C@@H]1OC,4.44% (inactive) and 8.97% (inactive)
7,CC(C)(Oc1ccc(CCNC(=O)c2ccc(Cl)cc2)cc1)C(=O)O,9.62% (inactive)

# Biological target: Nuclear receptor ROR-gamma (Homo sapiens) (UniProt P51449)
# Sequence (P51449 whole entry, looked up): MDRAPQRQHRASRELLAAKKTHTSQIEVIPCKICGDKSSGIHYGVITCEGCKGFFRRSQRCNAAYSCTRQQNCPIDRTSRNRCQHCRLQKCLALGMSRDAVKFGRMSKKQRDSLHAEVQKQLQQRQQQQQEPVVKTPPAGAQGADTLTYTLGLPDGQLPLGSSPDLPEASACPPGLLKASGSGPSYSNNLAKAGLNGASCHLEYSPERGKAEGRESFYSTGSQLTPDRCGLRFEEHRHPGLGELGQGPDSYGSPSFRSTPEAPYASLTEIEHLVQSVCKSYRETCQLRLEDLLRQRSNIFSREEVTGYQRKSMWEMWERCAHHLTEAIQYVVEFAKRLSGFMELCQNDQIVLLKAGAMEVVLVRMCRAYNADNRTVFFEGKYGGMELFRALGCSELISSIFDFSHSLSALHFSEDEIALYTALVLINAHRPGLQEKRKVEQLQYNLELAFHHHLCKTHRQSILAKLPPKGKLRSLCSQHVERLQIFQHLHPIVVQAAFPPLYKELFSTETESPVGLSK
# Experiment: qHTS assay for small molecule antagonists of the retinoid-related orphan receptor gamma (ROR-gamma) signaling pathway (AID 651802);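 note: luciferase reporter luminescence driven by ROR response element; % is set by controls: 0 for no effect and ±100 for the full control effect; nearly all actives have a fitted effect of over 60% in size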
# Conditions: ROR-gamma antagonist cell reporter assay; series mostly up to 92.2 µM; activity change, negative = inhibition: at the top concentration
# Text: as §1, §2, §3, §4
# Nuclear steroid hormone receptors are involved in many biological processes including inflammatory responses, cell proliferation, and apoptosis. Environmental factors or compounds disrupting these nuclear receptor pathways and gene expression may promote susceptibility to immunotoxicants and autoimmune diseases. One important group of these expression factors are the retinoid-related orphan receptors. To assess compounds that may interfere with the retinoid-related orphan receptor gamma (ROR-gamma) transcription factor, a cell-based luciferase assay was used.
# The CHO cell-based assay utilizes a TET-inducible ROR expression factor and ROR response element-LUC reporter gene. Reporter activity was induced using doxycycline and measured after 16hr incubation. Luminescence was read using Viewlux (PerkinElmer), where a decrease in reporter activity would show a decrease in luminescence.
# 1,000 cells in 4 uL/well were dispensed into white wall/solid bottom 1536-well plates using a Multidrop Combi (Thermo Scientific) dispenser. Following transfer of 23 nL compound or DMSO vehicle by a pin tool, the plates were treated with 1 ul doxycycline to induce reporter gene activity. After 16hr incubation at 37C and 5% CO2, 5uL one-glo (promega) was added to each plate and following 30 min incubation at room temperature, luminescence was quantified on a ViewLux (PerkinElmer) plate reader.
row,Compound,"activity change, negative = inhibition"
1,CCCCNC(=O)NS(=O)(=O)c1ccc(C)cc1,5.39% (inactive)
2,COc1ccc(CN(CCN(C)C)c2ccccn2)cc1,43.9% (inactive)
3,CN=C(NC#N)NCCSCc1nc[nH]c1C,16.4% (inactive)

# Biological target: Arylsulfatase A (Homo sapiens) (UniProt P15289)
# Sequence (P15289 whole entry, looked up): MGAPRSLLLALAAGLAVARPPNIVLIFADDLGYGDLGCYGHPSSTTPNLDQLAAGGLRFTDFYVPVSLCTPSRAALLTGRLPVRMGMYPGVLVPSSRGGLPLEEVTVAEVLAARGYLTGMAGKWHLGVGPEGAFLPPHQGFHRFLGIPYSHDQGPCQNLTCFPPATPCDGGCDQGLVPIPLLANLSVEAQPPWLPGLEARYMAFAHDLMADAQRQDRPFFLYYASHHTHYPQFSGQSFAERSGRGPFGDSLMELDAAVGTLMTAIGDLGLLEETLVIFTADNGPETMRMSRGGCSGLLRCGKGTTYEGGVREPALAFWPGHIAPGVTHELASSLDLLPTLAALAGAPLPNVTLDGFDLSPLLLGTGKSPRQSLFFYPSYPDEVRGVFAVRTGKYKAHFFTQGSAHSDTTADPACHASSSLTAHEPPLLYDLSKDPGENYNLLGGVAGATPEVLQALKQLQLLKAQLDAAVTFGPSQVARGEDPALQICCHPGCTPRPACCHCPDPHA
# Experiment: qHTS screen for enhancers of Arylsulfatase A (ASA1): LOPAC Validation Assay (AID 720538); for activity change, positive = activation: 0% is about no effect
# Conditions: ASA enzyme activity, LOPAC qHTS enhancer assay; series mostly up to 57.5 µM; activity change, positive = activation: at the top concentration; outcome: at the top concentration
# Summary of the method: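 MLD patient fibroblasts (SV40, ASA-I179S), 1536-well; adhere 6 hrs; cpd 48h, 37 degree C, 5% CO2; pNCS 0.5mM final in lysis buffer, 14h RT; stop 1N NaOH final; fluor. Ex525/Em598.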
Compound,"activity change, positive = activation",outcome
FC(F)(F)c1ccccc1-n1ccnc1,-4.96% (inactive),
CCCN(CCC)C(=O)C(CCC(=O)O)NC(=O)c1ccccc1 (stereo not given),,inactive
CCCCNC(=O)NS(=O)(=O)c1ccc(C)cc1,,inactive
COc1ccc2c(c1OC)C(=O)O[C@@H]2[C@H]1c2c(cc3c(c2OC)OCO3)CCN1C,,inactive
CN(C)C/C=C(/c1ccc(Br)cc1)c1cccnc1,-1.14% (inactive),
CN1CCN(CC(=O)N2c3ccccc3C(=O)Nc3cccnc32)CC1,-15.9% (inactive),
CN(C)CCOC(=O)COc1ccc(Cl)cc1,,inactive; inhibitor; fitted 8.4921 uM
COc1ccc(CN(CCN(C)C)c2ccccn2)cc1,,inactive
CN(C)CCCN1c2ccccc2Sc2ccccc21,,inactive; inhibitor; fitted 2.6855 uM
c1ccc2c(c1)CCCC2C1=NCCN1 (stereo not given),-20.9% (inactive),
CCn1ccnc1CC1COc2ccccc2O1 (stereo not given),6.78% (inactive),
OC(CCN1CCCCC1)(c1ccccc1)C1CCCCC1 (stereo not given),,inactive
CCc1cccc(N(C)C(N)=Nc2cccc3ccccc23)c1,12.9% (inactive),
COCCc1ccc(OCC(O)CNC(C)C)cc1 (stereo not given),,inactive
CN1C[C@H](C(=O)N[C@]2(C)O[C@@]3(O)[C@@H]4CCCN4C(=O)[C@H](Cc4ccccc4)N3C2=O)C[C@@H]2c3cccc4[nH]cc(c34)C[C@H]21,,inactive
CN1C(=O)CC[C@H]1c1cccnc1,-17.6% (inactive),

Compound,"activity change, positive = activation",outcome
CCN1CCc2nc(N)oc2CC1,2.21% (inactive),
CC(C)NNC(=O)c1ccncc1,,inactive
CC(=O)[C@]1(O)Cc2c(O)c3c(c(O)c2[C@@H](O[C@H]2C[C@H](N)[C@H](O)[C@H](C)O2)C1)C(=O)c1ccccc1C3=O,-982% (inactive),
CN(C)C(=O)Oc1ccc[n+](C)c1,-5.23% (inactive),
CC(=O)Oc1cc(C(C)C)c(OCCN(C)C)cc1C,22.2% (inactive),
CCO/C([O-])=N/c1c[n+](N2CCOCC2)no1,-53.5% (inactive),
CN(C(=O)CCCOc1ccc2[nH]c(=O)ccc2c1)C1CCCCC1,,inactive
CCCCCCCC/C=C\CCCCCCCC(=O)NCc1ccc(O)c(OC)c1,-43.7% (inactive),
NC(N)=N/N=C/c1c(Cl)cccc1Cl,,inactive
CCCCCN(CCCCC)C(=O)C(CCC(=O)O)NC(=O)c1ccc(Cl)c(Cl)c1 (stereo not given),,inactive; inhibitor; fitted 8.4921 uM
Fc1ccc(C(c2ccc(F)cc2)N2CCN(C/C=C/c3ccccc3)CC2)cc1,,inactive
CC[N+](C)(C)c1cccc(O)c1,,inactive
Cc1scc2c1N(C(=O)CN1CCN(C)CC1)c1ccccc1NC2=O,,inactive
CCN(CC)CCCN(c1ccccc1)C1Cc2ccccc2C1,-57.5% (inactive),
CCCN(CCC)CCc1cccc2c1CC(=O)N2,,inactive; inhibitor; fitted 6.7456 uM
CC(C)(Oc1ccc(CCNC(=O)c2ccc(Cl)cc2)cc1)C(=O)O,-3.07% (inactive),
